# In the library only some 0.87% were active in any assay of this set; here they are far more common.
# EPAC2 antag – blocks human EPAC2 exchange factor. Q8WZA2. EPAC2 GEF exchange of Rap1B-BODIPY-GDP, fluorescence. Potency, µM (doses to about 114 µM), inactives show at the highest dose activity, negative = inhibition, usual class: inhibitors. 360,000 tested, 0.18% active. AID 720708; further: potency means the concentration at half of the fitted maximal effect; on the % scale 0 is the no-effect control and ±100 the full control effect; nearly all actives have a fitted effect of over 45% in size
# EPAC2 agonist – EPAC2 (human) agonism; EPAC2 activation, biochemical qHTS; response scale: 100% = 6.5 mM cAMP response; Potency, µM (top dose mostly 154 µM), for the others: at the top dose activation, hits mostly activators; 360,000 tested, 0.079% active; further: potency means the concentration at half of the fitted maximal effect; nearly all actives have a fitted effect of over 50% in size
#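 In this primary screen, activation is scored as increased exchange of BODIPY-GDP from Rap1B by 100 nM EPAC2, with 50 uM GDP as competitor. Signal is normalized to the 6.5 mM cAMP agonist control.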
# EPAC1 ag – activates human EPAC1 exchange factor; AID 720707; O95398; EPAC1 agonist qHTS, biochemical assay; response scale: 100% = response to 6.5 mM cAMP; 360,000 tested, 0.073% active; Potency, µM (series often up to 154 µM), inactives show top-dose activation, usual class: activators; further: potency means the concentration at half of the fitted maximal effect; nearly all actives have a fitted effect of over 60% in size
#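 EPAC1 100 nM, Rap1B–BODIPY-GDP 250 nM, unlabeled GDP 50 uM; compound titration; 5 min RT; kinetic read ex480/em540 at 5-min intervals ×30 min; data normalized to 6.5 mM cAMP agonist control.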
# USP1 inh – blocks the human USP1/UAF1 deubiquitinase complex; recombinant USP1/UAF1, Ub-Rhodamine cleavage fluorescence; 390,000 tested, 0.23% active; Potency, µM (series often up to 57.1 µM), for the others: at the top dose activity change, negative = inhibition, most hits filed as inhibitors; AID 743255; further: potency means the concentration at half of the fitted maximal effect; on the % scale 0 is the no-effect control and ±100 the full control effect; nearly all actives have a fitted effect of over 60% in size
#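 USP1/UAF1 complex at 1 nM was preincubated with compound for 15 min at room temperature, then Ub-Rho substrate (150nM final) was added. Fluorescence (480/540 nm) was read kinetically, 6 reads every 60 seconds.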
# EPAC1 antag – antagonists of human EPAC1 | AID 720709 | EPAC1 GEF assay, Rap1b-BODIPY-GDP exchange fluorescence | Potency, µM (doses to about 115 µM), without a hit: at the highest dose activity change, negative = inhibition, hits mostly inhibitors | 360,000 tested, 0.14% active;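 further: potency means the concentration at half of the fitted maximal effect; plate controls were vehicle for no effect and positive control for full effect; nearly all actives have a fitted effect of over 50% in size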
# FBPA coupling cs – coupling enzyme interference in Giardia aldolase counter-screen. activity change, negative = inhibition, % at 58.2 µM, hits read low. coupling enzyme system counterscreen, AmpLite Red fluorescence. 290,000 tested, 0.67% active; in the data active means activity change below about -30%; further: on the % scale 0 is the no-effect control and ±100 the full control effect
#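 Fluorescence at 525 nm excitation and 598 nm emission measured inhibition of the coupled detection system without aldolase. Compounds (at 57.5 uM final) were preincubated 10 min at room temperature with coupling enzyme reagent before a 20 min substrate/AmpLite Red step.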
# Numbers without * were called inactive; u = inconclusive; x = no result given. Unless noted, the call rests on the fitted dose curve; in most records, active means well fitted curve in the direction sought with a large enough effect; inconclusive means small, poorly fitted or top-dose-only effect, or another doubt; inactive means no such curve, though single readings can be large; an effect the other way counts as inactive or inconclusive.
SMILES,EPAC2 antag,EPAC2 agonist,EPAC1 ag,USP1 inh,EPAC1 antag,FBPA coupling cs
COc1ccccc1N1C(=O)N(C(C)=O)C2C1Nc1ccccc1N2C (stereo not given),-18%,17%,12%,u,-14%,-40*
C=CCN1C(=O)/C(=C/N(C)C)S/C1=N\S(=O)(=O)c1cccs1,2%,4%,10%,-21%,-6%,x
COc1ccc(C(=O)Nc2nc3c(s2)Cc2cc(OC)ccc2-3)cc1,-3%,7%,7%,-17%,-15%,x
CCc1ccc(S(=O)(=O)/N=C2\C=C(Nc3ccc(O)cc3)C(=O)c3ccccc32)cc1,-24%,11%,-3%,10µM*,u,-35*
CC(C)OCCCNC(=S)Nc1ccc(S(N)(=O)=O)cc1,23%,-1%,-2%,-18%,15%,-65*
CC1=NCCN1S(=O)(=O)c1c(C(C)C)cc(C(C)C)cc1C(C)C,79µM*,-4%,-4%,-9%,-18%,5
COc1ccc2[nH]c(=O)c(CNc3ccccc3)cc2c1,0%,6%,21%,-19%,6%,-35*
CN(C)S(=O)(=O)c1cccc(NC(=O)CSc2nncn2C)c1,7%,-7%,-5%,-5%,-5%,-2
Cc1ccc(-c2c(C(=O)N/N=C/c3cccc(Cl)c3)nnn2-c2nonc2N)cc1,0%,-1%,-15%,-24%,4%,-36*
COc1ccc(NC(=O)c2cc(C3CCCCN3C(=O)OCC(C)C)on2)c(C)c1 (stereo not given),-12%,16%,9%,x,-4%,x
CCOC(=O)Cc1csc(NS(=O)(=O)c2ccccc2)n1,-2%,-6%,-1%,-16%,5%,-2
COc1ccc(CC(=O)Nc2nc(-c3cccnc3)cs2)cc1,-3%,-10%,-10%,-1%,13µM*,2
COc1ccc2c(c1)c1nc3n(c(=O)c1n2CC(=O)Nc1cc(C)[nH]n1)CCS3,x,x,x,x,x,0
Cc1cc(C)c2cc(C=O)c(Cl)nc2c1,3%,-1%,-3%,-24%,1%,-4
COC(=O)CCC(=O)OC1(C)C(=O)C=C2C=C(C3CC3)N(CC(C)C)C=C2C1=O (stereo not given),x,x,x,x,x,-45*
Cc1ccc(C2NC(=O)NC3=C2CCc2ccccc23)cc1 (stereo not given),6%,4%,-3%,-15%,-3%,-40*
O=C(Nc1nc2c(s1)CN(Cc1ccccc1)CC2)c1cccc(S(=O)(=O)N2CCc3ccccc32)c1,34%,19%,u,28µM*,27%,x
CCCNC(=S)Nc1ccc(F)cc1F,-2%,2%,3%,-1%,-5%,7
O=Cc1ccc2oc3nc4n(c(=O)c3c(=O)c2c1)CCCS4,5%,-3%,-4%,u,3%,0
N#C/C(=C\c1ccc(Sc2ccc(Cl)cc2)o1)c1nc2ccccc2[nH]1,36%,100µM*,8%,u,7%,-6
OCCN(CCO)c1nc(N2CCCCC2)c2nc(N(CCO)CCO)nc(N3CCCCC3)c2n1,185%,112µM*,100µM*,28µM*,190%,2
Cc1cc(O)c(C(=O)/C=C/c2cccc([N+](=O)[O-])c2)c(=O)o1,-4%,6%,-6%,-14%,56µM*,2
CN1CCc2nc3sc(C(=O)C45CC6CC(CC(C6)C4)C5)c(N)c3cc2C1,50µM*,u,12%,u,-19%,3
Nc1nc(SCC(=O)Nc2ccc([N+](=O)[O-])cc2)n[nH]1,13%,6%,9%,-8%,-16%,2
O=C1/C(=C/c2ccccn2)SC(=S)N1NS(=O)(=O)c1ccccc1,-14%,-6%,1%,-9%,-28%,10
COc1ccc(NC(=O)c2cccc3ccccc23)cc1,14%,-4%,-5%,-21%,14%,-3
Cn1cccc1C(=O)c1cccc([N+](=O)[O-])c1,-4%,6%,-3%,-2%,-8%,4
